Many of the other results were omitted from the sample, so hits are more common in it than they were.
Methyltransferases: Primary Screen for Target Class Profiling of Small Molecule Inhibitors of Methyltransferases | calls only at 40 µM | purified enzyme, MTase-Glo SAH luminescence; stronger effect = lower value | actives 3.9% (n = 25,000); call rule not given here
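Each enzyme was assayed with SAM and its substrate. SAH formation detected by MTase-Glo luminescence; single-point 40 uM screen[…].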
Numbers without * were called inactive; i = inactive; + = active, no number; ! = a repeat was not active. On the % scale 0 is the no-effect control and ±100 the full control effect.

SMILES | Methyltransferases
CCOc1ccc(CCN2C(=O)c3cc4ccc(OC)cc4n3CC2(C)C(=O)NC2CCCC2)cc1 (stereo not drawn) | i
CCc1cc2c(cc3n2CC(C)(C(=O)NC2CCCCCC2)N(CCCOC)C3=O)s1 (stereo not drawn) | i
COc1ccc(CN2C(=O)CSc3c(c4ccccc4n3C)C2C(=O)NCc2ccccc2)cc1 (stereo not drawn) | i
Cc1ccc(CN2C(=O)c3cc4sccc4n3CC2(C)C(=O)NC2CCCC(C)C2C)cc1 (stereo not drawn) | i
CC1=CC(=O)[C@@]2(C(C)C)C[C@@H]12 | +
COc1ccccc1CNC(=O)C1(C)Cn2nc(-c3ccccc3)cc2C(=O)N1c1ccc(C)cc1C (stereo not drawn) | i
CCOC(=O)CNC(=O)C1(C)Cn2c(ccc2-c2ccco2)C(=O)N1Cc1cc(OC)ccc1OC (stereo not drawn) | i
CC(C)OCCCn1c(=O)c2ccccc2n2c(=O)n(Cc3ccccc3)nc12 | i
CN(C)CCCn1cc(C2=C(c3c[nH]c4ccccc34)C(=O)NC2=O)c2ccccc21 | +
CCCCN1C(=O)c2cc(C(=O)NCc3ccccc3C)nn2CC1(C)C(=O)NC1CCCC1 (stereo not drawn) | i
NS(=O)(=O)c1ccc(CCNc2nc3c(-c4cccc(Br)c4)nnn3c3ccccc23)cc1 | i
COc1ccc(-c2cc3n(n2)CC(C)(C(=O)NCc2ccccc2OC)N(c2cccc(C)c2C)C3=O)cc1 (stereo not drawn) | i
Nc1ncnc2c1c(-c1cccc(OCc3ccccc3)c1)cn2C1CC(CN2CCCC2)C1 (stereo not drawn) | +
C=C1C(=O)O[C@@H]2/C=C(\CO)CC/C=C(/C=O)C[C@@H](O)[C@@H]12 | +
CCCn1c(=O)c2ccc(C(=O)NC(C)CC)cc2n2c(=O)n(CC(=O)Nc3ccc(CC)cc3)nc12 (stereo not drawn) | i
COC(=O)c1cccc(Nc2ncnc3ccc(C)cc23)c1 | i
O=C(CCc1nnc2n(Cc3ccccc3Cl)c(=O)c3ccccc3n12)N1CCN(Cc2ccccc2)CC1 | i
CN(CCO)C[C@@H]1CN(C(=O)CCc2nc3ccc(F)cc3[nH]2)C[C@@H]1CO | i
COc1ccc(OC)c(-c2nnc3n(Cc4ccccc4)c(=O)c4ccccc4n23)c1 | i
COc1cc(/C=C(\C#N)C(=O)c2ccc(O)c(O)c2)cc(I)c1O | +
CCCOc1ccc(CN2C(=O)c3cc(C(C)(C)C)nn3CC2(C)C(=O)NC2CCCCC2)cc1 (stereo not drawn) | i
CCCn1c(=O)c2ccccc2n2c(=O)n(CC(=O)Nc3ccc(C)c(C)c3)nc12 | i
CC(C)n1cnc2cc(CNC(=O)c3cccnc3)ccc21 | i
CCN(Cc1ccccc1)C(=O)CN(C)S(=O)(=O)c1ccc2[nH]c3c(c2c1)CCCC3 | i
CCc1cc2c(cc3n2CC(C)(C(=O)NC2CCCCC2)N(Cc2cccs2)C3=O)s1 (stereo not drawn) | i
SMILES | Methyltransferases
N#C/C(=C\c1ccc(O)c(O)c1)C(=O)Nc1ccccc1 | i
CCc1c(-c2ccccc2)c(-c2ccccc2)nn1-c1ccccc1-c1cccc(OCC(=O)O)c1 | +
CC(C)CNC(=O)c1ccc2c(=O)n(C(C)C)c3nn(CC(=O)Nc4ccc(F)cc4)c(=O)n3c2c1 | i
Cc1cc(O)c2c(c1)C(=O)c1cc(O)cc(O)c1C2=O | +
COc1ccccc1CNc1nc2c(-c3ccc(Cl)cc3)nnn2c2ccccc12 | i
Cc1ccc(CNC(=O)C2(C)Cn3cnc(C(=O)Nc4ccccc4C)c3C(=O)N2C2CC2)cc1 (stereo not drawn) | i
Cc1ccc(Cn2c(=O)c3ccccc3n3c(CCC(=O)N4CCC(C)CC4)nnc23)cc1 | i
CN(C(=O)CN1CCCn2nc(C(=O)NCc3ccc(Cl)cc3)cc2C1=O)c1ccccc1 | i
O=c1c(-c2ccc(O)cc2)coc2cc(O)cc(O)c12 | i
Cc1cc2c(cc3n2CC(C)(C(=O)NC2CCCCC2)N(Cc2ccc(OC(C)C)cc2)C3=O)o1 (stereo not drawn) | i
CC1(C(=O)NC2CCCC2)Cn2c(ccc2-c2ccccc2)C(=O)N1CCc1cccs1 (stereo not drawn) | i
COc1cc2ncnc(Nc3ccc(F)c(Cl)c3)c2cc1OCCCN1CCOCC1 | +
CCc1ccc(N2C(=O)c3ccccc3CC2(C)C(=O)NCc2ccccc2)cc1 (stereo not drawn) | i
CCNc1ncnc2sc3c(c12)CCN(Cc1ccncc1)C3 | i
COc1ccc(CN2C(=O)c3ccc(-c4ccco4)n3CC2(C)C(=O)NC2CCCCC2)cc1OC (stereo not drawn) | i
COC(=O)c1ncn2c1C(=O)N(Cc1cccc(OC)c1OC)C(C)(C(=O)NC1CCCCC1)C2 (stereo not drawn) | i
Cc1cccc(N2CCN(CCNC(=O)CCc3nnc4n(CCC(C)C)c(=O)c5ccccc5n34)CC2)c1C | i
Cc1ccc(NC(=O)Cn2nc3n(CCC(C)C)c(=O)c4ccccc4n3c2=O)c(C)c1 | i
O=c1c2ccccc2n2c(=O)n(Cc3ccc(F)cc3)nc2n1Cc1ccc(F)cc1 | i
O=C1c2cc3sccc3n2CC(C(=O)NC2CCCCCC2)(c2ccccc2)N1Cc1cccc(F)c1 (stereo not drawn) | i
c1ccc2c(Oc3nc(Nc4ccc(N5CCOCC5)cc4)c4ncn(C5CCCCC5)c4n3)cccc2c1 | +
CN(CCCOc1ccc(Cc2ccccc2)cc1)CCC(=O)O | i
COc1cccc(NC(=O)Cn2c(=O)oc3cc(S(=O)(=O)N4CC(C)CC(C)C4)ccc32)c1 (stereo not drawn) | i
Cc1cc2c(cc3n2CC(C)(C(=O)NC2CCCCCC2)N(Cc2ccc(OC(C)C)cc2)C3=O)o1 (stereo not drawn) | i
O=C(NCc1ccc(F)cc1)c1ccc2c(=O)nc3c(-c4ccc(Cl)cc4)n[nH]n3c2c1 | i
SMILES | Methyltransferases
CCCN1C(=O)c2c(C(=O)NCc3ccc(F)cc3)ncn2CC1(C)C(=O)NCc1ccc(F)cc1 (stereo not drawn) | i
CC1(COc2ccc3c(c2)ncn3-c2ccc3cccc(N4CCC(N)CC4)c3n2)COC1 | +
CC(C)OCCCn1c(=O)c2ccccc2n2c(=O)n(Cc3ccc(F)cc3Cl)nc12 | i
COC(=O)c1cc2n(n1)CC(C)(C(=O)NC1CCC(C)CC1)N(c1cc(C)cc(C)c1)C2=O (stereo not drawn) | i
O=C(CCc1nnc2n(Cc3ccccc3)c(=O)c3ccccc3n12)NCCN1CCCC1 | i
CC1=CCC(O)C2(C)CCC3C(C)C(=O)OC3C12 (stereo not drawn) | +
CCCN1C(=O)c2cc3ccccc3n2CC1(C)C(=O)NCCC(C)C (stereo not drawn) | i
